Compound activity (PubChem BioAssay)
SRC1 TRFRET art: flags TR-FRET format artefacts in PPARgamma SRC-1 recruitment agonist screen; TR-FRET detection artefact counter-screen, emission ratio; stronger effect = higher value; TR-FRET ratio at 8 µM; 99,000 tested, 0.34% active; in the data active = TR-FRET ratio above about 2300
PPARg SRC-1 ag: PPARgamma-driven SRC-1 recruitment agonism; PPARgamma-SRC-1 coactivator recruitment biochemical assay; 200,000 tested, 0.41% active; activation, % at 8 µM; AID 631; in the data active = activation above about 19%
Target sequence (P37231 whole entry, looked up): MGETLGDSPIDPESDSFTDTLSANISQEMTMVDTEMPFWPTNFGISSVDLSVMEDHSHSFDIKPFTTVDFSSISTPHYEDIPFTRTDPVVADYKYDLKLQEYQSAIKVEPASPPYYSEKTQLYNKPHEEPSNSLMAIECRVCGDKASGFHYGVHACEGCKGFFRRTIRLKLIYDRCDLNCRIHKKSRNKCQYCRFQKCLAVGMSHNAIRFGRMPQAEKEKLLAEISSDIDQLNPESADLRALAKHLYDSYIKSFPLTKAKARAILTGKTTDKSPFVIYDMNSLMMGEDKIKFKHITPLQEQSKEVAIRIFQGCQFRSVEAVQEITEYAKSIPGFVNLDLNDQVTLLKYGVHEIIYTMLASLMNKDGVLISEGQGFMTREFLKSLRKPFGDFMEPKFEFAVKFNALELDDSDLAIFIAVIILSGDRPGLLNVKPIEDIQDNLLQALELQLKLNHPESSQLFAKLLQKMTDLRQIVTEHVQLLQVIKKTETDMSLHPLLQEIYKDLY
PPARg SRC-2 ag: promotes SRC-2 coactivator recruitment by human PPARgamma; P37231; PPARgamma LBD-SRC-2 recruitment, biochemical; activation, % at 8 µM; 200,000 tested, 0.34% active; AID 1032; in the data active = activation above about 22%
SRC3 TRFRET art: TR-FRET artefact, counter-screen to PPARgamma/SRC-3 agonist assay | 99,000 tested, 0.39% active | TR-FRET ratio at 8 µM | AID 1048 | PPARgamma/SRC-3 format; stronger effect = higher value
PPARg SRC-3 ag: PPARgamma-driven SRC-3 recruitment agonism | 200,000 tested, 0.26% active | activation, % at 8 µM | biochemical PPARgamma/SRC-3 coactivator recruitment assay | P37231 | AID 731; in the data active = activation above about 23%
TR-FRET SRC-2 ct: flags TR-FRET format artefacts in PPARgamma SRC-2 recruitment agonist screen. TR-FRET artefact counter-screen; stronger effect = higher value. TR-FRET ratio at 8 µM. 200,000 tested, 0.4% active. AID 1049
PPARg SRC2 conf: human PPARgamma SRC-2 recruitment agonism, confirmation; shares compounds with PPARg SRC-3 ag; biochemical SRC-2 recruitment by PPARgamma; activation, % at 8 µM; 790 tested, 52% active; AID 1297; in the data active = activation above about 22%
PPARg SRC1 ag: human PPARgamma SRC-1 recruitment agonism, confirmation; shares compounds with PPARg SRC-3 ag; PPARgamma–SRC-1 coactivator recruitment biochemical assay; activation, % at 8 µM; 790 tested, 43% active; AID 1300; in the data active = activation above about 20%
PPARg SRC3 conf: confirmation of agonists of SRC-3 recruitment by human PPARgamma; AID 1301; activation, % at 8 µM; biochemical PPARgamma-SRC-3 coactivator recruitment, agonist mode; shares compounds with PPARg SRC-3 ag; 790 tested, 29% active; in the data active = activation above about 24%
Each line names hits and unclear results; the compound was inactive in the other large screens (follow-up assays come after a bar, where shown). Hits are enriched below; roughly 0.9% of the tested compounds scored in any of these assays. Cut-off read from the data, not from the text of the source, unless noted: active = TR-FRET ratio above about 2000; inactive = the rest.

Cc1cc2ccccc2n1CCNC(=O)Cc1ccccc1	none (no result: SRC1 TRFRET art, SRC3 TRFRET art)
OCCSc1ncnc2c1oc1ccccc12	PPARg SRC-2 ag 23 (no result: SRC1 TRFRET art, SRC3 TRFRET art) | PPARg SRC2 conf 28 | PPARg SRC1 ag 22 | PPARg SRC3 conf inactive
CCOC(=O)c1c(-c2cccs2)csc1NC(=O)CCCC(=O)O	PPARg SRC-2 ag 25, TR-FRET SRC-2 ct 2153 (no result: SRC1 TRFRET art, SRC3 TRFRET art) | PPARg SRC2 conf 25 | PPARg SRC1 ag inactive | PPARg SRC3 conf inactive
Cc1c(Cl)c(-c2n[nH]c(=S)n2-c2ccc(F)cc2)nn1C	PPARg SRC-1 ag 33, PPARg SRC-2 ag 31, PPARg SRC-3 ag 48, TR-FRET SRC-2 ct 2050 (no result: SRC1 TRFRET art, SRC3 TRFRET art) | PPARg SRC2 conf 28 | PPARg SRC1 ag inactive | PPARg SRC3 conf inactive
COc1cc(NC(=O)c2nnn(Cc3ccc(SC)cc3)c2N)cc(OC)c1	none (no result: SRC1 TRFRET art, SRC3 TRFRET art)
O=C(CSc1c2c(nc3cc(Cl)ccc13)CCCC2)NCCN1CCOCC1	SRC1 TRFRET art 2381, PPARg SRC-1 ag 27, PPARg SRC-2 ag 32, SRC3 TRFRET art 2338, TR-FRET SRC-2 ct 2224 | PPARg SRC2 conf inactive | PPARg SRC1 ag inactive | PPARg SRC3 conf inactive
O=S(=O)(Nc1cc(C(F)(F)F)ccc1N1CCOCC1)c1ccc2ccccc2c1	none
CCn1c(CNC(=O)c2ccco2)nnc1SCC(=O)Nc1ccc(Br)cc1F	none (no result: SRC1 TRFRET art, SRC3 TRFRET art)
CC1(C)Cc2ccccc2-c2nc3n(c(=O)c21)CCS3	none
COC(=O)c1sc(=S)sc1C(=O)OC	none (no result: SRC1 TRFRET art, SRC3 TRFRET art)
O=C(O)c1ccc2c(c1)C(=O)N(c1cccc(S(=O)(=O)Nc3cccc(C(F)(F)F)c3)c1)C2=O	none
C=CCN(C(=O)CSC1=NC(=O)CN1C(C)=O)c1nc(C)c(-c2ccccc2)s1	none
O=C(O)CSc1c2c(nc3cc(C(=O)N4CCCC4)ccc13)CCCC2	none
S=c1[nH]nc(-c2ccco2)n1-c1ccc(Cl)cc1	PPARg SRC-2 ag 23, SRC3 TRFRET art 2067 | PPARg SRC2 conf inactive | PPARg SRC1 ag inactive | PPARg SRC3 conf inactive
O=C(CSc1c2c(nc3cc(Cl)ccc13)CCCC2)NCCCN1CCOCC1	PPARg SRC-1 ag 25, PPARg SRC-2 ag 26, SRC3 TRFRET art 2060 | PPARg SRC2 conf inactive | PPARg SRC1 ag inactive | PPARg SRC3 conf inactive
Cc1ccc(-n2c(SCC(=O)Nc3cc(S(=O)(=O)N4CCOCC4)ccc3Cl)nc3ccccc3c2=O)cc1	none
Cc1ccc(OCC(=O)N(Cc2ccc(N(C)C)cc2)C2CCS(=O)(=O)C2)cc1 (stereo not drawn)	PPARg SRC-1 ag 21 (no result: SRC1 TRFRET art, SRC3 TRFRET art) | PPARg SRC2 conf inactive | PPARg SRC1 ag inactive | PPARg SRC3 conf inactive
CCOC(=O)c1c(NC(=O)Cc2cccs2)sc(C(=O)NC2CCCCC2)c1C	none (no result: SRC1 TRFRET art, SRC3 TRFRET art)
Cc1ccc(NCCNc2ccc(C)cc2)cc1	none (no result: SRC1 TRFRET art, SRC3 TRFRET art)
CC(C)c1[nH]nc2c1C(Cc1ccccc1)C(C#N)=C(N)O2 (stereo not drawn)	PPARg SRC-1 ag 19 (no result: SRC1 TRFRET art, SRC3 TRFRET art) | PPARg SRC2 conf inactive | PPARg SRC1 ag inactive | PPARg SRC3 conf inactive
O=C(CSc1ncnc2c1oc1ccccc12)Nc1ccccc1C(F)(F)F	none
O=C(O)CSc1ncnc2c1oc1ccccc12	PPARg SRC-1 ag 19, PPARg SRC-2 ag 26 (no result: SRC1 TRFRET art, SRC3 TRFRET art) | PPARg SRC2 conf inactive | PPARg SRC1 ag inactive | PPARg SRC3 conf inactive
COc1c(C)cccc1C(=O)NC(=S)Nc1cccc2nsnc12	SRC1 TRFRET art 2682, PPARg SRC-1 ag 38.6, PPARg SRC-2 ag 30.0, SRC3 TRFRET art 2881, PPARg SRC-3 ag 36.2, TR-FRET SRC-2 ct 2472 | PPARg SRC2 conf 90.4 | PPARg SRC1 ag 70.7 | PPARg SRC3 conf 60.4
Cc1ccc(S(=O)(=O)NCC(=O)OCC(=O)c2ccc(Br)s2)cc1	PPARg SRC-1 ag 36.2, PPARg SRC-2 ag 55.1, PPARg SRC-3 ag 66.2 (no result: SRC1 TRFRET art, SRC3 TRFRET art) | PPARg SRC2 conf 51.2 | PPARg SRC1 ag 31.7 | PPARg SRC3 conf 34.8
C/C(N)=C(/C#N)C(=O)CSc1nnc(Nc2cccc(C)c2C)s1	none (no result: SRC1 TRFRET art, SRC3 TRFRET art)
